Measured values from the supplement of paper PMC11001985.
Values without a mark were called inactive.

Each target was assayed with C#CCNC(=O)CCSSCCC(=O)NCCc1ccc(C=O)c(C=O)c1 (assay: lysine labeling ratio R10:1 (500 µM / 50 µM probe), SILAC-ABPP in living cells; higher = lower intrinsic lysine reactivity toward the probe, active = 2 or less). Details: HeLa; probe concentrations 500 vs 50 µM.
Procedure, shortened: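 Measurements came from LC-MS/MS on a TIMS-TOF Pro of mixed SILAC light and heavy HeLa lysates after click to biotin-azide, trypsin digestion, neutravidin capture, DTT release and alkylation. Before lysis, the living cells sat in PBS at room temperature with 50 µM or 500 µM of an alkyne-tagged, disulfide-linked lysine probe, and labels were swapped forward and reverse. R per lysine is the median across both swap directions of the filtered median high-probe/low-probe MS1 peptide ratio. The cap is 20.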

UniProt P21333, sequence (P21333 whole entry): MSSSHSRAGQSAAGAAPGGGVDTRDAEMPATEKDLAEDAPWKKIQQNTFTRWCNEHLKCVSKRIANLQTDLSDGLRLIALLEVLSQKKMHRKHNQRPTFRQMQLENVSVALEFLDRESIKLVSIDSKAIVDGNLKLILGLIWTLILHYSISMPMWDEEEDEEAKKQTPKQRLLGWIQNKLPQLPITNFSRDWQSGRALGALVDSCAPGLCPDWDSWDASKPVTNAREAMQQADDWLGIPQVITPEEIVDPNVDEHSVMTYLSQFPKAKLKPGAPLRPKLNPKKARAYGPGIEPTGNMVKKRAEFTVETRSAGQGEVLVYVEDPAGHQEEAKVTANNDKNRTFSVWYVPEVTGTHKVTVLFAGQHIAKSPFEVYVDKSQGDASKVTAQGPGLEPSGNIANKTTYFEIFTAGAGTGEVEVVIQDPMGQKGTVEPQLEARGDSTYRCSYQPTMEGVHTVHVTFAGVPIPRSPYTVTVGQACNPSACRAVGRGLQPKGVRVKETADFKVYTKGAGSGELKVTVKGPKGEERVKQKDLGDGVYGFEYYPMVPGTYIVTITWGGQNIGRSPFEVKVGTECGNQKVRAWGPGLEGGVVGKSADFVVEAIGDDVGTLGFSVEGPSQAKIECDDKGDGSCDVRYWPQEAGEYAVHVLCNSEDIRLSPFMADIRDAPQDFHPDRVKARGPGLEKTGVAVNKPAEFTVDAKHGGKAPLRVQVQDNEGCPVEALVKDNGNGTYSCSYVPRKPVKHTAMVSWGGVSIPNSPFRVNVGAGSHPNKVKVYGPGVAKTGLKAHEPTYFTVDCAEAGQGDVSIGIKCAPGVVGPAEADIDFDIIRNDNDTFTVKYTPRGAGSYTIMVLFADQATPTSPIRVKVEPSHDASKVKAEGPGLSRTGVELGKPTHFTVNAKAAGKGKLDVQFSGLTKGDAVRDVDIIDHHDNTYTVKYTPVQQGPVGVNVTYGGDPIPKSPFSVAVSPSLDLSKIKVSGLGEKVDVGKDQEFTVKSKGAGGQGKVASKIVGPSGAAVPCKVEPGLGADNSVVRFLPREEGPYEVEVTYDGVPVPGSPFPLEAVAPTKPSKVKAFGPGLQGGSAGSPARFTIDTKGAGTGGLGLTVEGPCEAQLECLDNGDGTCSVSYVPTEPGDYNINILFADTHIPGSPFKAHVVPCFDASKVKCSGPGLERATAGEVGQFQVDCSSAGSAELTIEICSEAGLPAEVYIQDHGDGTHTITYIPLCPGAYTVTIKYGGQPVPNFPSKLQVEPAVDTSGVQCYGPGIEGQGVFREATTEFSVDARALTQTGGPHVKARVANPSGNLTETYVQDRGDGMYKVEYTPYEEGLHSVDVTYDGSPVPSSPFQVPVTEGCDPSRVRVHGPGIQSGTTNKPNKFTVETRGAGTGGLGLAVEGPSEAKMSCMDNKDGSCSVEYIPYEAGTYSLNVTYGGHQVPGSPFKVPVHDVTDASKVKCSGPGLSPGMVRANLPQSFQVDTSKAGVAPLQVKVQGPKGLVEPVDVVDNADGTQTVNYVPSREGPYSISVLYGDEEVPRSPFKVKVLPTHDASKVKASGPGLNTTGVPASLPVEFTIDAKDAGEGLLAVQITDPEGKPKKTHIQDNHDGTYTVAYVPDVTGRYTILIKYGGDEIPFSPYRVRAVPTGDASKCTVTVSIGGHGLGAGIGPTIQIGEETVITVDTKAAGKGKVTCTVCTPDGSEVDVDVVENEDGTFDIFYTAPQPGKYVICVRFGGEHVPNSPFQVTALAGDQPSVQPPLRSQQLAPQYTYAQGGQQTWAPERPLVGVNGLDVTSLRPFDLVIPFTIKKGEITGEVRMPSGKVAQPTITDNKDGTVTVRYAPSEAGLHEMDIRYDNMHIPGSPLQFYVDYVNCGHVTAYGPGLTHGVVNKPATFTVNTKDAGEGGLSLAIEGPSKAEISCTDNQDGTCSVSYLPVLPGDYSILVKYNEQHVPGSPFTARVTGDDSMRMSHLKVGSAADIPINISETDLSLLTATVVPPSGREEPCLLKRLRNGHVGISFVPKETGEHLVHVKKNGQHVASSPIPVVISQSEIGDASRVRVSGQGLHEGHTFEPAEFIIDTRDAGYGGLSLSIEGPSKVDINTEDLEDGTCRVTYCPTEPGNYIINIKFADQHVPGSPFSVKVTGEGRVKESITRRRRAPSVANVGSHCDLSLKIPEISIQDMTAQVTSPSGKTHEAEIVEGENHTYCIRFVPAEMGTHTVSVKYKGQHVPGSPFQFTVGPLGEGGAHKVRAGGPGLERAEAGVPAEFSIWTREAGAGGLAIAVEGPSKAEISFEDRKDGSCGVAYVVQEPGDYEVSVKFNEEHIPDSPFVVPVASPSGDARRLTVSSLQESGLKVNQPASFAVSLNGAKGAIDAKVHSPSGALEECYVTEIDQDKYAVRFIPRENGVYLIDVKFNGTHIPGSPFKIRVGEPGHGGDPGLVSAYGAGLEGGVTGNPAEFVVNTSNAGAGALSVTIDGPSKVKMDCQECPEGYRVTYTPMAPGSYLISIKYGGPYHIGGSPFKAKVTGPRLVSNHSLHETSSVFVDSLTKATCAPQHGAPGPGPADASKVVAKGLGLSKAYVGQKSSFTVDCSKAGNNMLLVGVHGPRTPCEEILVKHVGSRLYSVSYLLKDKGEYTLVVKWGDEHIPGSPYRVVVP
UniProt P21926, sequence (P21926 whole entry): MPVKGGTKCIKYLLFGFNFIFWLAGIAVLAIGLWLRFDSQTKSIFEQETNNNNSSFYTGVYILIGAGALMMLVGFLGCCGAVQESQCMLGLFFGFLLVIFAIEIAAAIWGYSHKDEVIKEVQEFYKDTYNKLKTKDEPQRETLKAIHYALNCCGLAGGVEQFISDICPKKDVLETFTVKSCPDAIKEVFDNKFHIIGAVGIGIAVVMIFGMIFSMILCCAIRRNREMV
UniProt P14866, sequence (P14866 whole entry): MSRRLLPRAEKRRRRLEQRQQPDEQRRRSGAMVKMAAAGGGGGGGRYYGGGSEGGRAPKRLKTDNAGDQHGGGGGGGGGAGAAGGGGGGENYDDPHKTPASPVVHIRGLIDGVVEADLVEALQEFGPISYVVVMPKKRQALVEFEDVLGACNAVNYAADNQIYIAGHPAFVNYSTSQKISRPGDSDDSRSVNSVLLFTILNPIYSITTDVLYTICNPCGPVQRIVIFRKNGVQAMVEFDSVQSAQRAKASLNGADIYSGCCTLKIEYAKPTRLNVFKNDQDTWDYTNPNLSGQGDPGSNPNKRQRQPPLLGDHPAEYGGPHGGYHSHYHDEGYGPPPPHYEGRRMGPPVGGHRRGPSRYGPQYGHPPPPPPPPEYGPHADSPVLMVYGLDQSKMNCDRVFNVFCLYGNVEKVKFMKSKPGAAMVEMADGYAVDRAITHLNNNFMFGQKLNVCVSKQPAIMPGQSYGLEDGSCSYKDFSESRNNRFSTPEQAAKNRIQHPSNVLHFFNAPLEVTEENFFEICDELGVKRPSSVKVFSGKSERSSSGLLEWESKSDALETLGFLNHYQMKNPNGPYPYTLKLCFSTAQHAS
UniProt P49257, sequence (P49257 whole entry): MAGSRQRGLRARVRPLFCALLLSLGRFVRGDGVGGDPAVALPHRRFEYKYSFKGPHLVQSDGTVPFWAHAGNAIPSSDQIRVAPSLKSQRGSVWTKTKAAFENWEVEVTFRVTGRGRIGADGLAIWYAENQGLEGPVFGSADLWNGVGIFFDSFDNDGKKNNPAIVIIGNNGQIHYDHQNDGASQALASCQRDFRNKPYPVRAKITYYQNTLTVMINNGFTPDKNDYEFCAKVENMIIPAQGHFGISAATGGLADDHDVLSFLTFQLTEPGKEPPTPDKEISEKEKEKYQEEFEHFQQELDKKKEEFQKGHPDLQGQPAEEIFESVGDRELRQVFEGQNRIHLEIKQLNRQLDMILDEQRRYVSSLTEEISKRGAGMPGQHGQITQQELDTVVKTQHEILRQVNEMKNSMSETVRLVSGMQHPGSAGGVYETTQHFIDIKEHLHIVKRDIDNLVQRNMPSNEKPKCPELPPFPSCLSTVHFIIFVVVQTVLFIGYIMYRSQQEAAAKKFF
UniProt P60174, sequence (P60174 whole entry): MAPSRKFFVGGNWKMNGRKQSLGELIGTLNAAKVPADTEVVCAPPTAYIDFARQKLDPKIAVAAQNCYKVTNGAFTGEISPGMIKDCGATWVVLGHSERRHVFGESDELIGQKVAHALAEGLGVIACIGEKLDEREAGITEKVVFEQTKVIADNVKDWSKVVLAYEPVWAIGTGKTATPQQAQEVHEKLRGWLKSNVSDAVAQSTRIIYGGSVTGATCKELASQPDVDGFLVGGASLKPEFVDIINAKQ
UniProt Q14254, sequence (Q14254 whole entry): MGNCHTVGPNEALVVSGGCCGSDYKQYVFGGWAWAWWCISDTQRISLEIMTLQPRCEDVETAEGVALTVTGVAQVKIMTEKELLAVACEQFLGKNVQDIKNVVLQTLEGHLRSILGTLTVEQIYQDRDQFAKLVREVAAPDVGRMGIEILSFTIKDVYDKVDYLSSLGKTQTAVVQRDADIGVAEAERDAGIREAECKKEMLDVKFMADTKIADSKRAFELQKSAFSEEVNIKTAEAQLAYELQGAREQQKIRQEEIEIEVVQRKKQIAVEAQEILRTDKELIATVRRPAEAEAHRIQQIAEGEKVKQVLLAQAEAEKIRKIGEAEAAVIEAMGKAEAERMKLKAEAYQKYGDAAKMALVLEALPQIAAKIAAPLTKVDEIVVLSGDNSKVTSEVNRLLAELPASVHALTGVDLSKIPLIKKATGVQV
UniProt Q9Y3C8, sequence (Q9Y3C8 whole entry): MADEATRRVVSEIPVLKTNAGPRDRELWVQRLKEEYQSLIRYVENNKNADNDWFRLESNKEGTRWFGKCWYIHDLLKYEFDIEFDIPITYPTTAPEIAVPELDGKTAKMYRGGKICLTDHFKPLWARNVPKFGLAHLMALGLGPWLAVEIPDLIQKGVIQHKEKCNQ
UniProt P61769, sequence (P61769 whole entry): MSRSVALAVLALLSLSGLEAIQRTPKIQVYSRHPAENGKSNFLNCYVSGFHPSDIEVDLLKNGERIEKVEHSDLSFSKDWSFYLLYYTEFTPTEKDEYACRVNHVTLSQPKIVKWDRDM

Target	lysine labeling ratio R10:1
UniProt P62805 (lysine site: K78)	8.41
AGRN (lysine site: K1934) (UniProt O00468)	2.08
NOTCH2 (lysine site: K693) (UniProt Q04721)	1.5 (active)
CD9 (lysine site: K135) (UniProt P21926)	3.43
SLC25A1 (lysine site: K160) (UniProt P53007)	2.79
AK2 (lysine site: K147) (UniProt P54819)	6.91
HNRNPL (lysine site: K269) (UniProt P14866)	2.23
UFC1 (lysine site: K33) (UniProt Q9Y3C8)	3.81
UniProt P46781 (lysine site: K180)	2.7
FLNA (lysine site: K1593) (UniProt P21333)	2.69
EPRS (lysine site: K328) (UniProt P07814)	1.73 (active)
LAMC1 (lysine site: K1329) (UniProt P11047)	1.2 (active)
FLOT2 (lysine site: K132) (UniProt Q14254)	2.82
FLNA (lysine site: K1824) (UniProt P21333)	5.16
RPS3A (lysine site: K152) (UniProt P61247)	3.85
RTN4 (lysine site: K1104) (UniProt Q9NQC3)	1.32 (active)
UniProt P62826 (lysine site: K99)	2.78
TPI1 (lysine site: K194) (UniProt P60174)	1.22 (active)
LMAN1 (lysine site: K346) (UniProt P49257)	9.39
FBL (lysine site: K84) (UniProt P22087)	3.62
B2M (lysine site: K111) (UniProt P61769)	15.6
ACTN1 (lysine site: K741) (UniProt P12814)	1.15 (active)
UniProt Q15149 (lysine site: K2154)	1.47 (active)
